Test results as given in the supplement of paper PMC3545927.
This is one part of the list. The true hit rate is not given.

Target: furin, P09958
Assay: furin cleavage Z-score vs untreated control; higher = more cleavage, active = 3.5 or more, inactive = 1 or less, 8 variable residues between constant flanks
Protocol: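 Multiplexed peptide-cDNA fusion cleavage assay. 8-mer variable peptides flanked by constant Cys-Ala (N-term) and Ala-Gly-Asn-Ala-Ser-Ala-Ser-Ala (C-term) and conjugated to a cDNA oligonucleotide were bead-immobilised via the N-terminus. They were treated with purified furin at a 1:10 enzyme:substrate ratio in 50 mM HEPES pH 7.5, 1 mM CaCl2, 100 mM NaCl for 7.5, 15 or 30 min. Released cDNA was counted by next-generation sequencing, and log counts versus no-furin controls were lowess-adjusted and converted to robust Z-scores.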

Chain of furin, P09958 (P09958 whole entry): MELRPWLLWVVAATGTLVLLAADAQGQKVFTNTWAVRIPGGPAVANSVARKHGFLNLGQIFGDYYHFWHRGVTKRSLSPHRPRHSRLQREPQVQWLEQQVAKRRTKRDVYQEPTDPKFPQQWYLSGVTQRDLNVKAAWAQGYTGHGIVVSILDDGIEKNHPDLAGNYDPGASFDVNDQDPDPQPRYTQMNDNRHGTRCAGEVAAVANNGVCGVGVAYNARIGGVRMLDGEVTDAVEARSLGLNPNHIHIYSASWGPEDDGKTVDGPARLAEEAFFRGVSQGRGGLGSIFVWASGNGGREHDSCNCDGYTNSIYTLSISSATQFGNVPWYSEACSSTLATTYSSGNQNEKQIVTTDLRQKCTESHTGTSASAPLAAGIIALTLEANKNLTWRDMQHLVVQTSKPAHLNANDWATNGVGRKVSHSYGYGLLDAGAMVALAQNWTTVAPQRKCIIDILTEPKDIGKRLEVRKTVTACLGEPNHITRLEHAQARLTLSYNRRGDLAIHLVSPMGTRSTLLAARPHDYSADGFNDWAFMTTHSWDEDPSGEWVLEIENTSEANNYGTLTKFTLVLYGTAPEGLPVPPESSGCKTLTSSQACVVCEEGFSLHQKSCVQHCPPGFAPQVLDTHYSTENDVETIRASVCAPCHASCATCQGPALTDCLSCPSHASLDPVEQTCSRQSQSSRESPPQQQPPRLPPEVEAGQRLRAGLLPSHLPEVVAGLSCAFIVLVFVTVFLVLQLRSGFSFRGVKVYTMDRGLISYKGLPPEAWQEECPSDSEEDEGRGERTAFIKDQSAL

| Sequence | furin cleavage Z-score (7.5 min) | furin cleavage Z-score (15 min) | furin cleavage Z-score (30 min) |
| --- | --- | --- | --- |
| CAVTCCSMSYAGNASASA [HC2018] | 0.12 (inactive) | -1.47 (inactive) | -1.48 (inactive) |
| CANAEDVVCCAGNASASA [HC1367] | -0.652 (inactive) | -1.38 (inactive) | -0.581 (inactive) |
| CAISERQARFAGNASASA [FS-171] | 0.813 (inactive) | -0.669 (inactive) | 1.86 |
| CAPGSRKRRTAGNASASA [FS-1147] | 11.2 (active) | 13.8 (active) | 9.92 (active) |
| CAIDRRIARFAGNASASA [FS-539] | 1.87 | 1.35 | 3.96 (active) |
| CANCSREARGAGNASASA [FS-832] | -1.13 (inactive) | -0.942 (inactive) | -0.54 (inactive) |
| CANCSIYPGHAGNASASA [HC313] | 0.763 (inactive) | -0.054 (inactive) | 0.871 (inactive) |
| CAIDTLTCGFAGNASASA [HC222] | 0.261 (inactive) | -0.013 (inactive) | 0.099 (inactive) |
| CAVVNRKARFAGNASASA [FS-208] | 6.98 (active) | 8.16 (active) | 8.51 (active) |
| CANCSRKRRTAGNASASA [FS-551] | 9.83 (active) | 9.81 (active) | 7.5 (active) |
| CASTPCSMHLAGNASASA [HC2526] | 0.123 (inactive) | 0.577 (inactive) | 0.242 (inactive) |
| CAVHGCPLPPAGNASASA [HC1316] | -0.297 (inactive) | 0.367 (inactive) | 0.0305 (inactive) |
| CAEEECSQHLAGNASASA [HC1672] | 0.0201 (inactive) | 1.31 | 0.995 (inactive) |
| CAGDRVYIHPAGNASASA [EK2] | -0.225 (inactive) | -0.247 (inactive) | -0.383 (inactive) |
| CAMEHCSQHLAGNASASA [HC1715] | -0.776 (inactive) | -0.0908 (inactive) | 0.617 (inactive) |
| CAHPDATYSRAGNASASA [HC455] | -0.242 (inactive) | -1.51 (inactive) | -2.12 (inactive) |
| CATRSRRGRFAGNASASA [FS-204] | 2.71 | 5.35 (active) | 4.64 (active) |
| CAPGSRKARFAGNASASA [FS-280] | 7.61 (active) | 8.81 (active) | 9.66 (active) |
| CAQRSRQKKTAGNASASA [FS-1392] | -1.4 (inactive) | -0.885 (inactive) | 0.286 (inactive) |
| CAQWIRVKRTAGNASASA [FS-372] | 10 (active) | 8.77 (active) | 8.64 (active) |
| CASWTGALVTAGNASASA [HC1373] | 1.05 | 1.42 | 0.57 (inactive) |
| CAPMSRGDRFAGNASASA [FS-701] | -0.701 (inactive) | -0.0648 (inactive) | 0.556 (inactive) |
| CAHHNLVYSTAGNASASA [HC1387] | 0.206 (inactive) | 0.355 (inactive) | 0.257 (inactive) |

| Sequence | furin cleavage Z-score (7.5 min) | furin cleavage Z-score (15 min) | furin cleavage Z-score (30 min) |
| --- | --- | --- | --- |
| CAMPRRRGRFAGNASASA [FS-1037] | -0.497 (inactive) | 1.44 | 2.55 |
| CALWSRYGRFAGNASASA [FS-1034] | 0.532 (inactive) | 1.92 | -0.157 (inactive) |
| CASWNRVARTAGNASASA [FS-199] | 4.98 (active) | 4.02 (active) | 5.03 (active) |
| CAPWITPRCLAGNASASA [HC461] | 1.9 | 1.18 | 0.0858 (inactive) |
| CANLEVVTSTAGNASASA [HC2281] | 0.776 (inactive) | -1.12 (inactive) | -0.725 (inactive) |
| CAMKSRLRRTAGNASASA [FS-1035] | 6.13 (active) | 6.71 (active) | 5.42 (active) |
| CAVRGRAGRSAGNASASA [FS-515] | 1.52 | 1.9 | 0.698 (inactive) |
| CAAKGRAGRSAGNASASA [FS-971] | 7.82 (active) | 7.81 (active) | 6.06 (active) |
| CAQLSRAGRSAGNASASA [FS-81] | 6.21 (active) | 8.4 (active) | 8.08 (active) |
| CAPPSVASSSAGNASASA [HC1258] | 0.0747 (inactive) | 0.138 (inactive) | 0.956 (inactive) |
| CARCRRSVSSAGNASASA [FS-2548] | 4.14 (active) | 2.68 | 3.73 (active) |
| CARSERDVLLAGNASASA [FS-3077] | 1.87 | -0.515 (inactive) | 0.482 (inactive) |
| CARSARPLVQAGNASASA [FS-2085] | -2.45 (inactive) | 0.432 (inactive) | -1.67 (inactive) |
| CARSARDVSSAGNASASA [FS-2302] | 9.56 (active) | 8.78 (active) | 6.82 (active) |
| CAPDVVCCSMAGNASASA [HC2119] | -0.96 (inactive) | 1.32 | -0.361 (inactive) |
| CAGSWSTVSSAGNASASA [HC1362] | 0.499 (inactive) | -0.166 (inactive) | -0.172 (inactive) |
| CADHRRSVDSAGNASASA [FS-2628] | -1.5 (inactive) | 0.662 (inactive) | 1.77 |
| CASVAHDGAGAGNASASA [HC1556] | -0.273 (inactive) | -3.13 (inactive) | 0.415 (inactive) |
| CARSARDTAQAGNASASA [FS-3168] | 5.29 (active) | 5.99 (active) | 5.11 (active) |
| CARSARKSNFAGNASASA [FS-3073] | -1.18 (inactive) | 0.463 (inactive) | -0.0584 (inactive) |
| CARCRRTVSMAGNASASA [FS-1998] | 1.07 | 2.14 | 4.65 (active) |
| CARDVVCCSMAGNASASA [HC2113] | 0.281 (inactive) | -1.32 (inactive) | 2.45 |
